Consider 7 compounds from PubChem BioAssay (EPA / NIEHS).

Read-out in assay [1]: Vascular cell adhesion molecule 1 (VCAM1), VCAM1 (gene 7412)
The experiment in a line: BSK_4H_VCAM1: BioMAP Diversity Plus: 4H Assay for Vascular cell adhesion molecule 1 (VCAM1) Biomarker Activity (AID 2283033).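 On outcome: cell-surface VCAM-1 protein measured by ELISA.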 The settings on record: primary human endothelial cells (HUVEC); actives raise or lower the signal. In a few lines:
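In this human endothelial (HUVEC) system, biomarker ELISA was run 24 h after compound addition, and total protein in parallel wells was assessed by SRB at 560 nm; DMSO served as negative control.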

Read-out in assay [2]: Interferon-gamma inducible Protein 10 (IP10), CXCL10 (gene 3627)
Put plainly: BSK_BE3C_IP10: BioMAP Diversity Plus: BE3C Assay for Interferon-gamma inducible Protein 10 (IP10) Biomarker Activity (AID 2283034). Conditions: primary human bronchial epithelial cells; actives raise or lower the signal. In a few lines: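 BE3C cells (human bronchial epithelial, primary); 24 h exposure; ELISA for IP-10; DMSO-referenced bidirectional fit.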

Read-out in assay [3]: Monokine induced gamma interferon (MIG), CXCL9 (gene 4283)
Put plainly: BSK_BE3C_MIG: BioMAP Diversity Plus: BE3C Assay for Monokine induced gamma interferon (MIG) Biomarker Activity (AID 2283035).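 Further: MIG protein measured by ELISA in BE3C cultures after 24 h of dosing.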 Conditions: primary human bronchial epithelial cells; actives raise or lower the signal. In a few lines: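 hu bronchial epithelial 1° cells, 24 h cpd; MIG by ELISA; bidirectional fit, DMSO = baseline.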

Read-out in assay [4]: Transforming growth factor beta 1 (TGFb1), TGFB1 (gene 7040)
Put plainly: BSK_BE3C_TGFb1: BioMAP Diversity Plus: BE3C Assay for Transforming growth factor beta 1 (TGFb1) Biomarker Activity (AID 2283036;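 on outcome: TGF-b1 protein level measured by ELISA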). Conditions: primary human bronchial epithelial cells; actives raise or lower the signal. In a few lines:
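TGF-b1 measured via ELISA, 24 h after chemical dosing of human bronchial epithelial cells (BE3C). Overt cytotoxicity assessed in parallel by SRB (0.1%, TCA-fixed, 560 nm); analysis bidirectional relative to DMSO.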

Read-out in assay [5]: Plasminogen activator inhibitor-1 (PAI1), SERPINE1 (gene 5054)
The experiment in a line: BSK_BE3C_PAI1: BioMAP Diversity Plus: BE3C Assay for Plasminogen activator inhibitor-1 (PAI1) Biomarker Activity (AID 2283037). The settings on record: primary human bronchial epithelial cells; actives raise or lower the signal. In a few lines:
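In this multiplexed primary-cell system, bronchial epithelial cells receive test chemical and are sampled at 24 h. PAI-1 is read by ELISA, with DMSO serving as negative control for bidirectional fitting.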

Read-out in assay [6]: urokinase plasminogen activator (uPA), PLAU (gene 5328)
The experiment in a line: BSK_BE3C_uPA: BioMAP Diversity Plus: BE3C Assay for urokinase plasminogen activator (uPA) Biomarker Activity (AID 2283038).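 On outcome: uPA protein level quantified by ELISA in cell cultures; uPA read one day after compound addition.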 Conditions: primary human bronchial epithelial cells; actives raise or lower the signal. The essentials: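 Human primary bronchial epithelial cells were exposed to chemical for 24 h, then uPA levels were measured by ELISA. Responses were fitted bidirectionally against DMSO as negative control and baseline. Parallel SRB staining of total protein gauged overt cytotoxicity.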

Read-out in assay [7]: Urokinase-type plasminogen activator receptor (uPAR), PLAUR (gene 5329)
Put plainly: BSK_BE3C_uPAR: BioMAP Diversity Plus: BE3C Assay for Urokinase-type plasminogen activator receptor (uPAR) Biomarker Activity (AID 2283039).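 On outcome: cells exposed to compound for one day before measurement.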 The settings on record: primary human bronchial epithelial cells; actives raise or lower the signal. The essentials:
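Chemically treated human bronchial epithelial cells (lung primary) are assayed for uPAR by ELISA after 24 h, with data fitted in both directions using DMSO as negative control.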

Read-out in assay [8]: Interleukin-6 (IL6), IL6 (gene 3569)
The experiment in a line: BSK_CASM3C_IL6: BioMAP Diversity Plus: CASM3C Assay for Interleukin-6 (IL6) Biomarker Activity for (AID 2283040). Conditions: primary human coronary artery smooth muscle cells; actives raise or lower the signal.

Read-out in assay [9]: Tissue plasminogen activator (tPA), PLAT (gene 5327)
The experiment in a line: BSK_BE3C_tPA: BioMAP Diversity Plus: BE3C Assay for Tissue plasminogen activator (tPA) Biomarker Activity (AID 2283041).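 On outcome: tPA level quantified by ELISA one day after compound addition.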 Conditions: primary human bronchial epithelial cells; actives raise or lower the signal. In a few lines: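 Using human lung primary bronchial epithelial cells, tPA was measured by ELISA 24 h after dosing; data fitted relative to DMSO.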

Read-out in assay [10]: Interleukin-8 (IL8), CXCL8 (gene 3576)
The experiment in a line: BSK_CASM3C_IL8: BioMAP Diversity Plus: CASM3C Assay for Interleukin-8 (IL8) Biomarker Activity (AID 2283042).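 Further: IL-8 protein level quantified by ELISA.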 Conditions: primary human coronary artery smooth muscle cells; actives raise or lower the signal.

Read-out in assay [11]: Human Leukocyte Antigen - DR isotype (HLADR), HLA-DRA (gene 3122)
The experiment in a line: BSK_CASM3C_HLADR: BioMAP Diversity Plus: CASM3C Assay for Human Leukocyte Antigen - DR isotype (HLADR) Biomarker Activity (AID 2283043).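 Further: cell-surface HLA-DR protein level quantified by ELISA.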 The settings on record: primary human coronary artery smooth muscle cells; actives raise or lower the signal.

Read-out in assay [12]: Macrophage colony-stimulating factor (MCSF), CSF1 (gene 1435)
Put plainly: BSK_CASM3C_MCSF: BioMAP Diversity Plus: CASM3C Assay for Macrophage colony-stimulating factor (MCSF) Biomarker Activity (AID 2283044).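 Further: M-CSF protein amount quantified by ELISA after 24 h exposure.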 Conditions: primary human coronary artery smooth muscle cells; actives raise or lower the signal.

Read-out in assay [13]: Low-density lipoprotein receptor (LDLR), LDLR (gene 3949)
The experiment in a line: BSK_CASM3C_LDLR: BioMAP Diversity Plus: CASM3C Assay for Low-density lipoprotein receptor (LDLR) Biomarker Activity (AID 2283045).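 Further: LDLR protein level on the cell surface quantified by ELISA.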 The settings on record: primary human coronary artery smooth muscle cells; actives raise or lower the signal.

Read-out in assay [14]: Monocyte Chemoattractant Protein-1 (MCP1), CCL2 (gene 6347)
The experiment in a line: BSK_CASM3C_MCP1: BioMAP Diversity Plus: CASM3C Assay for Monocyte Chemoattractant Protein-1 (MCP1) Biomarker Activity (AID 2283046).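 Further: MCP-1 level quantified by ELISA 24 h after dosing.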 The settings on record: primary human coronary artery smooth muscle cells; actives raise or lower the signal.

A short description of assay [15]: BSK_CASM3C_Proliferation: Cell Proliferation Assessment in the BioMAP Diversity Plus: CASM3C Assay (AID 2283047).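 Further: sulforhodamine B total protein stain as relative cell number at 560 nm; sub-confluent cells exposed 48 h before staining; fitted both ways against DMSO so gain or loss of cell number.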 Conditions: primary human coronary artery smooth muscle cells.
Read-out in assay [16]: Monokine induced gamma interferon (MIG), CXCL9 (gene 4283)
Put plainly: BSK_CASM3C_MIG: BioMAP Diversity Plus: CASM3C Assay for Monokine induced gamma interferon (MIG) Biomarker Activity (AID 2283048). The settings on record: primary human coronary artery smooth muscle cells; actives raise or lower the signal.

Read-out in assay [17]: serum amyloid A (SAA), SAA1 (gene 6288)
Put plainly: BSK_CASM3C_SAA: BioMAP Diversity Plus: CASM3C Assay for serum amyloid A (SAA) Biomarker Activity (AID 2283049).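 Further: SAA protein level quantified by ELISA.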 The settings on record: primary human coronary artery smooth muscle cells; actives raise or lower the signal.

Assay [18] is described as follows: BSK_CASM3C_SRB: Viability Assessment in the BioMAP Diversity Plus: CASM3C Assay (AID 2283050).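 Further: total protein by SRB staining as cytotoxicity measure in parallel cultures.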 Conditions: primary human coronary artery smooth muscle cells.
Read-out in assay [19]: Thrombomodulin, THBD (gene 7056)
Put plainly: BSK_CASM3C_Thrombomodulin: BioMAP Diversity Plus: CASM3C Assay for Thrombomodulin Biomarker Activity (AID 2283051).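 Further: thrombomodulin protein level measured by ELISA 24 h after dosing.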 Conditions: primary human coronary artery smooth muscle cells; actives raise or lower the signal.

Read-out in assay [20]: Tissue Factor, F3 (gene 2152)
The experiment in a line: BSK_CASM3C_TissueFactor: BioMAP Diversity Plus: CASM3C Assay for Tissue Factor Biomarker Activity (AID 2283052).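 Further: cell surface tissue factor protein level read by ELISA.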 Conditions: primary human coronary artery smooth muscle cells; actives raise or lower the signal.

The structures appear in SMILES notation. Several values for one entry are separate records, joined by “and”; a condition that tells them apart may be missing. Equal entries are not always repeated. More than one record can exist for a structure, and the calls need not agree. Activity calls are given as the source filed them. How the source made its calls: active means hit-call score of the fitted dose curve at least 0.9, where 1 is the maximum; inactive means score below 0.9.

Usually AC50 stands for the midpoint of the concentration-response curve, whichever way the signal moves. Turning to `O=C1CCCCCCCCCCCCCCO1`, the half-maximal activity concentration (AC50) in assay [1] is 27.4 µM (active); in [2] it was 12.6 µM (active); in assay [4], 14.6 µM (active); in assay [5], 20 µM (active); in assay [6], 32.7 µM (active); in [7], 20 µM (active). The concentration at half-maximal activity (AC50) in assay [8] was 31.6 µM (active); in assay [9] it was 12.7 µM (active); in assay [10] it was 36.8 µM (active); in assay [11], 28.4 µM (active); in [12] it was 29 µM (active); in [13], 30 µM (active). Moreover, the half-maximal activity concentration (AC50) in assay [14] was 31 µM (active); in assay [15] it was 20 µM (active); in assay [16], 32.6 µM (active); in [17], 29.8 µM (active); in assay [18], 30.9 µM (active); in assay [19], 27.8 µM (active). Further, in [20], the AC50 was 28.7 µM (active). The outcome in assay [3] was inactive.
As for `CNC[C@H](O)c1cccc(O)c1`, the outcome in assay [1], in [2], in [3], in [4], in [5] and in assay [6] was inactive. Also, the result in assay [7], in assay [8], in [9], in assay [10], in assay [11] and in assay [12] was inactive. The outcome in assay [13], in [14], in assay [15], in assay [16], in assay [17] and in [18] was inactive. Further, the result in assay [19] and in assay [20] was inactive.
On to `CC(=O)OCCC(C)CC(C)(C)C` (stereo not drawn), for which the outcome in [1], in assay [2], in assay [3], in [5], in [6] and in assay [7] was inactive. The result in [8], in assay [9], in assay [10], in assay [11], in assay [12] and in [13] was inactive. The result in [14], in assay [15], in assay [16], in assay [17], in assay [18] and in assay [19] was inactive. The outcome in assay [20] was inactive. Besides, the AC50 in assay [11] was 5 µM (active).
`O=[N+]([O-])c1cc(C(F)(F)F)ccc1Cl`: the outcome in assay [1], in assay [2], in assay [3], in [4], in [5] and in [6] was inactive. Further, the result in assay [7], in assay [8], in [9], in assay [10], in assay [11] and in assay [12] was inactive. For the same compound, the outcome in assay [13], in assay [14], in [15], in assay [16], in [17] and in assay [18] was inactive. Besides, the outcome in assay [19] and in assay [20] was inactive.
With `c1ccc2c(c1)c1cccc3ccc4cccc2c4c31`, the result in assay [1], in assay [2], in assay [3], in assay [4], in assay [5] and in assay [6] was inactive. The outcome in assay [7], in assay [8], in [9], in assay [10], in assay [11] and in assay [12] was inactive. For the same compound, the result in [14], in [15], in [16], in assay [17], in assay [18] and in assay [19] was inactive. For the same compound, the result in assay [20] was inactive.
As to `CCC(=O)OCc1ccccc1`, the outcome in assay [1], in [2], in assay [3], in [5], in assay [6] and in assay [7] was inactive. Further, the outcome in [8], in [9], in assay [10], in assay [11], in assay [12] and in assay [13] was inactive. In addition, the result in assay [14], in assay [15], in assay [16], in assay [17], in assay [18] and in assay [19] was inactive. In [20], the result was inactive.
With `C[C@H]1C[C@@H]2[C@H]([C@@H](O)C[C@@]3(C)[C@H]2CC[C@]3(O)C(=O)CO)[C@@]2(C)C=CC(=O)C=C12`, the result in assay [1], in assay [2], in [3], in assay [5], in [6] and in [7] was inactive. In addition, the outcome in assay [9], in assay [11], in assay [13], in assay [14], in assay [15] and in assay [16] was inactive. In addition, the outcome in [18], in assay [19] and in assay [20] was inactive. The AC50 in [8] was 352 nM (active) and 321 nM (active); in assay [10], 471 nM (active) and 1.18 µM (active); in [12] it was 0.15 µM (active); in [14] it was 4.62 µM (active); in assay [17], 0.15 µM (active).
